Data as given in article PMC5540273 (PLoS ONE, 2017).

What follows are molecules tested on TNIK. Details: concentration: 1 μM,replicates: in singlicate; n = 1.
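Also: KINOMEscan kinase panel screen.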

Compound | %Inh
Cn1ccc2ncnc(Oc3ccc(NC(=O)Nc4cc(C(C)(C)C)on4)c(Cl)c3)c21 | 92.5%
Cc1n[nH]c2cc(Nc3ccnc(Nc4cccc(CN5CCOCC5)c4)n3)ccc12 [GW682569] | 25%
CS(=O)(=O)c1cccc(CNc2nc(Nc3ccc4c(c3)[C@@H]3C[C@@H]4CNC3=O)ncc2C(F)(F)F)c1 | 88%
Cc1ccc(C(=O)Nc2ccc(Oc3ccc4nc(NC(=O)C5CC5)cn4c3)c(F)c2)c(=O)n1-c1ccccc1 | 18%
COC(=O)Nc1nc2cc(Oc3ccc(NC(=O)Nc4cc(C(F)(F)F)ccc4Cl)cc3)ccc2[nH]1.Cl [GW697465] | 0%
CC(C)c1nc(-c2cccc(NS(=O)(=O)c3ccccc3)c2)c(-c2ccnc(Nc3ccc4c(c3)CN(C)CC4)n2)s1 [GSK1649598] | 93.7%
Cn1ccc2ncnc(Oc3ccc(NC(=O)Nc4cccc(C(F)(F)F)c4)c(Cl)c3)c21 | 18%
CC(=O)Nc1ccc(-c2cc3ncnc(SCC(=O)O)c3s2)cc1 | 16%
C[C@@H](Oc1cc(-n2cnc3cc(-c4cnn(C)c4)ccc32)sc1C(N)=O)c1ccccc1Cl [GSK580432] | 48%
CC(C(=O)NC1CCN(c2ccnc(Nc3ccc(F)cc3)n2)C1)c1ccc(Cl)cc1 (stereo not drawn) [GSK1379713] | 0%
c1ccc(Oc2ccc(Nc3ccnc4ccc(-c5ccccn5)cc34)cc2)cc1 [GW407034] | 0%
COc1cc2c(Nc3ccc(NC(=O)c4ccccc4)cc3)ncnc2cc1OCCCN1CCOCC1 [GSK301329] | 0%
Nc1nccc(-c2ccc3c(N)n[nH]c3c2)n1 [GSK1034945] | 2%
CNC(=O)c1ccccc1Nc1nc(Nc2cccc(CS(C)(=O)=O)c2)ncc1C.O=CO [GSK1520489] | 62%
C[C@@H]1CNc2c(sc3ccc4nc(-c5ccncc5)ccc4c23)C(=O)N1 | 0%
CCn1c(-c2nonc2N)nc2cncc(CNC3CCNCC3)c21.Cl [SB-747651] | 0%
O=C(Nc1cccc(Oc2ccc3nccn3n2)c1)Nc1cccc(C(F)(F)F)c1 | 51%
Cc1ccc(Nc2ccnc(Nc3ccc4c(c3)CS(=O)(=O)C4)n2)cc1O.Cl [GW579362] | 68%
O=C(Nc1cccc(C(F)(F)F)c1)c1cccc(Oc2ccc3nccn3n2)c1 | 0%
NC(=O)c1ccc(-c2cc3ncnc(SCC(=O)O)c3s2)cc1 | 33%
COC(=O)c1cccc(NC(=O)NC2CCN(c3ccnc(Nc4cc(OC)c(OC)c(OC)c4)n3)C2)c1 (stereo not drawn) [GSK1379767] | 0%
Cc1cccc2c(-c3ccncc3)c(-c3ccc(F)cc3)nn12.Cl [GW461487] | 7%
CN(c1cccc(CNc2nc(Nc3ccc4c(c3)CC(=O)N4)ncc2C(F)(F)F)c1)S(C)(=O)=O | 75%

Each molecule was assayed on TNK1. Details: concentration: 1 μM,replicates: in singlicate; n = 1.

Compound | %Inh
OCCn1cc(-c2cnc3nnn(Cc4ccc5ncccc5c4)c3n2)cn1 | 19%
CC(=O)Nc1nc2cnc(Nc3cc(NC(=O)c4cccc(CC(C)(C)C#N)c4)ccc3C)nc2s1 | 7%
CCNCC(Cc1ccccc1)NC(=O)c1cc(Br)c(-c2ccnc3[nH]ccc23)s1.Cl.Cl (stereo not drawn) [GSK1383280] | 0%
N#Cc1cccc(C(=O)NC2CCN(c3ccnc(Nc4ccc(F)cc4)n3)C2)c1 (stereo not drawn) [GSK1379708] | 0%
CN1CCN(CCCNc2nccc(-c3c(-c4ccc(F)cc4)nn4cc(C(N)=O)ccc34)n2)CC1 [GW622475] | 0%
O=C(Nc1n[nH]c2cc(-c3ccco3)ccc12)C1CC1 [SB-737447] | 0%
CCOC(=O)N1CCC(n2cnc(-c3ccc(F)cc3)c2-c2ccnc(N)n2)CC1 [SB-219952] | 21%
COc1cc2ncn(-c3cc(OCC4CCCCC4)c(C(N)=O)s3)c2cc1OC [GSK204559] | 5%
CSc1nccc(-c2c(-c3ccc(F)cc3)ncn2CCCN2CCOCC2)n1.Cl [SB-217146] | 26%
CCn1c(-c2nonc2N)nc2cncc(Br)c21 [SB-738004] | 0%
Cn1ccc2ncnc(Oc3ccc(NC(=O)Nc4cccc(C(F)(F)F)c4)c(F)c3)c21 | 17%
Cc1cccc(-c2nc(Nc3ccncc3)c3sccc3n2)n1 [GW869641] | 26%
Cn1cc(-c2cccc3c(N)c(C(N)=O)nnc23)cn1 | 0%
CCN1CCN(CCCC(=O)Nc2n[nH]c3nc(-c4ccc(O)cc4)c(Br)cc23)CC1 [SB-731579] | 34%
Cn1ccc2ncnc(Oc3ccc(NC(=O)Nc4cc(C(C)(C)C)on4)c(Cl)c3)c21 | 0%
Cc1n[nH]c2cc(Nc3ccnc(Nc4cccc(CN5CCOCC5)c4)n3)ccc12 [GW682569] | 33%
CS(=O)(=O)c1cccc(CNc2nc(Nc3ccc4c(c3)[C@@H]3C[C@@H]4CNC3=O)ncc2C(F)(F)F)c1 | 97.2%
Cc1ccc(C(=O)Nc2ccc(Oc3ccc4nc(NC(=O)C5CC5)cn4c3)c(F)c2)c(=O)n1-c1ccccc1 | 64%
COC(=O)Nc1nc2cc(Oc3ccc(NC(=O)Nc4cc(C(F)(F)F)ccc4Cl)cc3)ccc2[nH]1.Cl [GW697465] | 28%

Compound | %Inh
CC(C)c1nc(-c2cccc(NS(=O)(=O)c3ccccc3)c2)c(-c2ccnc(Nc3ccc4c(c3)CN(C)CC4)n2)s1 [GSK1649598] | 100%
Cn1ccc2ncnc(Oc3ccc(NC(=O)Nc4cccc(C(F)(F)F)c4)c(Cl)c3)c21 | 6%
CC(=O)Nc1ccc(-c2cc3ncnc(SCC(=O)O)c3s2)cc1 | 0%
C[C@@H](Oc1cc(-n2cnc3cc(-c4cnn(C)c4)ccc32)sc1C(N)=O)c1ccccc1Cl [GSK580432] | 59%
CC(C(=O)NC1CCN(c2ccnc(Nc3ccc(F)cc3)n2)C1)c1ccc(Cl)cc1 (stereo not drawn) [GSK1379713] | 0%
c1ccc(Oc2ccc(Nc3ccnc4ccc(-c5ccccn5)cc34)cc2)cc1 [GW407034] | 28%
COc1cc2c(Nc3ccc(NC(=O)c4ccccc4)cc3)ncnc2cc1OCCCN1CCOCC1 [GSK301329] | 56%
Nc1nccc(-c2ccc3c(N)n[nH]c3c2)n1 [GSK1034945] | 0%
CNC(=O)c1ccccc1Nc1nc(Nc2cccc(CS(C)(=O)=O)c2)ncc1C.O=CO [GSK1520489] | 100%
C[C@@H]1CNc2c(sc3ccc4nc(-c5ccncc5)ccc4c23)C(=O)N1 | 22%
CCn1c(-c2nonc2N)nc2cncc(CNC3CCNCC3)c21.Cl [SB-747651] | 0%
O=C(Nc1cccc(Oc2ccc3nccn3n2)c1)Nc1cccc(C(F)(F)F)c1 | 26%
Cc1ccc(Nc2ccnc(Nc3ccc4c(c3)CS(=O)(=O)C4)n2)cc1O.Cl [GW579362] | 85%
O=C(Nc1cccc(C(F)(F)F)c1)c1cccc(Oc2ccc3nccn3n2)c1 | 36%
NC(=O)c1ccc(-c2cc3ncnc(SCC(=O)O)c3s2)cc1 | 0%
COC(=O)c1cccc(NC(=O)NC2CCN(c3ccnc(Nc4cc(OC)c(OC)c(OC)c4)n3)C2)c1 (stereo not drawn) [GSK1379767] | 0%
Cc1cccc2c(-c3ccncc3)c(-c3ccc(F)cc3)nn12.Cl [GW461487] | 0%
CN(c1cccc(CNc2nc(Nc3ccc4c(c3)CC(=O)N4)ncc2C(F)(F)F)c1)S(C)(=O)=O | 57%
